Rows were chosen to be rich in hits. Some 1.8% of all compounds tested hit in one or more screens of this group.
PME-1 inh – PME-1 inhibitors via competitive probe labeling, primary screen, biochemical, fluorescence polarization, FP-Rh probe, HTS | Protein phosphatase methylesterase 1 (Homo sapiens), Q9Y570 | recombinant PME-1 | inhibition, % at 5.9 µM | actives 0.53% (n = 320,000);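 active = inhibition above the campaign mean of all compounds plus 3 SD, cut at about 26% in these data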;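 also: competitive labeling of PME-1 active site by serine hydrolase directed probe; 0% = PME-1 with DMSO and 100% = wells lacking PME-1 enzyme; inhibitors block probe labeling so polarization falls and inhibition rises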
Fam108B inh – mouse Fam108B serine hydrolase inhibitors, primary screen, counter-screen for RBBP9 inhibitor project, biochemical, fluorescence polarization; recombinant Fam108B, FP-Rh probe fluorescence polarization; inhibition, % at 9.51 µM; actives 0.33% (n = 300,000); AID 1947, 2009;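 active = inhibition above the screen mean inhibition plus 3 SD, computed separately per campaign, cut at about 18% in these data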;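 also: inhibitors lower polarization as less probe binds the enzyme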
PAD4 FP inh – human PAD4 inhibitors, primary screen, biochemical, fluorescence polarization, 1536-well format | Protein-arginine deiminase type-4 (Homo sapiens), Q9UM07 | recombinant PAD4, RCA probe fluorescence polarization | inhibition, % at 6.36 µM | actives 0.41% (n = 330,000) | AID 485272, 2010;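 active = percent inhibition above a cutoff equal to the mean of all tested compounds plus 3 SD, cut at about 15% in these data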;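 also: 0% = PAD4 with RCA probe and DMSO and 100% = probe without PAD4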
LYPLA1 inh – LYPLA1 inhibitors, primary screen, counter-screen for PME1 inhibitor project, biochemical, fluorescence polarization, FP-Rh probe ABPP | actives 0.16% (n = 320,000) | inhibition, % at 5.9 µM | AID 2174, 2009 | Acyl-protein thioesterase 1 (Homo sapiens), O75608 | recombinant LYPLA1;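 active = inhibition above the mean of all tested compounds plus 3 SD, set per campaign, cut at about 14% in these data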;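 also: inhibitors block serine hydrolase probe labeling of LYPLA1 so polarization falls; 0% = enzyme with DMSO and 100% = wells lacking LYPLA1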
LYPLA2 inh – LYPLA2 inhibitors, primary screen, counter-screen for PME1 inhibitor project, biochemical, fluorescence polarization, FP-Rh probe ABPP; Acyl-protein thioesterase 2 (Homo sapiens), O95372; recombinant LYPLA2; inhibition, % at 5.9 µM; actives 0.38% (n = 320,000);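 active = inhibition above the screen-wide mean plus 3 SD, limit set per campaign, cut at about 26% in these data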;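 also: 0% = LYPLA2 with DMSO and 100% = wells lacking LYPLA2 enzyme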
Target sequence (O95372 whole entry, looked up): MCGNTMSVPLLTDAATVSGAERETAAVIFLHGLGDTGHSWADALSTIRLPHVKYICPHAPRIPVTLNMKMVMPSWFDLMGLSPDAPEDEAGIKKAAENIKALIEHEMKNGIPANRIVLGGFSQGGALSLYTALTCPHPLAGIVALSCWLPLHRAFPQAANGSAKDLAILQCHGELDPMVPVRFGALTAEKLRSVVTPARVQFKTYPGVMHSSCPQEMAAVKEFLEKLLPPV
GSTO1 counter – inhibitors of recombinant GSTO1, primary screen, counter-screen for RBBP9 inhibitor project, biochemical, fluorescence polarization; activity-based probe fluorescence polarization; Glutathione S-transferase omega-1 (Homo sapiens), P78417; inhibition, % at 5.96 µM; actives 1.1% (n = 300,000);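 active = inhibition above the campaign mean inhibition plus 3 SD, cut at about 35% in these data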;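 also: 0% = GSTO1-1 with DMSO and 100% = wells lacking GSTO1-1 enzyme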
Target sequence (P78417 whole entry, looked up): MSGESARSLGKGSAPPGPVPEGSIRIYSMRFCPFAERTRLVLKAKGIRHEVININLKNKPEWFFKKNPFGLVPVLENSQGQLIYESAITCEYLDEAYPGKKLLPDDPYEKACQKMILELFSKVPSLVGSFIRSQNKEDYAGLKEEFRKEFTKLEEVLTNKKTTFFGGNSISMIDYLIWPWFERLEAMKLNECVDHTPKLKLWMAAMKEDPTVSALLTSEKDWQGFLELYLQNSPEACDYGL
LYPLA1 confirm – LYPLA1 inhibitors, retest, confirmation, counter-screen for PME1 inhibitor project, biochemical, fluorescence polarization, FP-Rh probe ABPP. shares compounds with LYPLA1 inh. recombinant LYPLA1. inhibition, % at 5.9 µM. actives 69% (n = 480). AID 2233, 2010;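 active = mean inhibition across replicates above the hit cutoff set in the primary screen, cut at about 15% in these data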;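 also: loss of FP-Rh probe labeling of LYPLA1 seen as lower polarization; 0% = LYPLA1 with DMSO and 100% = wells lacking LYPLA1 enzyme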
Numbers without * were called inactive.

What do the screens show for `CCCN(CC(=O)Nc1ccccc1C)C(=O)COc1c(C)cccc1C`?
PME-1 inh: 0; PAD4 FP inh: 0; LYPLA1 inh: -1; LYPLA2 inh: 3

How did Cc1ccc(NC2CCCN(C(=O)c3ccccc3-c3ncc[nH]3)C2)cc1C (stereo not given) do in these assays?
PME-1 inh: -4; Fam108B inh: -1; PAD4 FP inh: 1; LYPLA1 inh: 1; LYPLA2 inh: 1; GSTO1 counter: -7

Results for CCOc1ccc(NC(=S)NC(=O)c2c(Br)cnn2C)c([N+](=O)[O-])c1 ?
PME-1 inh: 2; Fam108B inh: -2; PAD4 FP inh: -5; LYPLA1 inh: 18*; LYPLA2 inh: 21; GSTO1 counter: 0; LYPLA1 confirm: 59*

What do the screens show for `COc1ccc(S(=O)(=O)Nc2ccc(Cc3ccncc3)cc2)cc1C`?
PME-1 inh: 19; Fam108B inh: -6; PAD4 FP inh: 0; LYPLA1 inh: 36*; LYPLA2 inh: 4; GSTO1 counter: 13; LYPLA1 confirm: 47*

What do the screens show for `NC(=O)C1CCN(c2ncnc3c2c(-c2ccccc2)cn3-c2ccccc2)CC1`?
PME-1 inh: 5; Fam108B inh: -2; PAD4 FP inh: 7; LYPLA1 inh: 17*; LYPLA2 inh: 18; GSTO1 counter: -1; LYPLA1 confirm: 19*

Results for O=C(CSc1nc(-c2ccccc2)cs1)Nc1ccccc1[N+](=O)[O-] ?
PME-1 inh: 6; Fam108B inh: -2; PAD4 FP inh: -2; LYPLA1 inh: -2; LYPLA2 inh: 2; GSTO1 counter: -4

How did CSCC[C@H](NC(=O)[C@@H]1Cc2c([nH]c3ccccc23)C2c3ccccc3C(=O)N21)C(=O)NCC1CCCO1 (stereo not given in full) do in these assays?
PME-1 inh: -1; Fam108B inh: 0; PAD4 FP inh: 1; LYPLA1 inh: -2; LYPLA2 inh: -1; GSTO1 counter: 4

What do the screens show for `CNc1ccc(/C=C(\CCC(=O)O)c2nc3ccccc3s2)cc1[N+](=O)[O-]`?
PME-1 inh: 25; Fam108B inh: 13; PAD4 FP inh: -6; LYPLA1 inh: 16*; LYPLA2 inh: 11; GSTO1 counter: 25; LYPLA1 confirm: 22*

What do the screens show for `Cc1ccccc1NC(=O)CSc1ccc(-c2ccco2)nn1`?
PME-1 inh: 2; Fam108B inh: 1; PAD4 FP inh: 0; LYPLA1 inh: 2; LYPLA2 inh: 2; GSTO1 counter: 17

Results for COc1cc(/C=C2/C(=N)N3C(=NC2=O)SN=C3S(C)(=O)=O)ccc1OS(=O)(=O)c1ccccc1 ?
PME-1 inh: -2; Fam108B inh: -9; PAD4 FP inh: -3; LYPLA1 inh: -5; LYPLA2 inh: -6; GSTO1 counter: -37

What do the screens show for `CNC(=S)NNC(=O)c1noc(C)c1C(=O)N1CCN(C(c2ccccc2)c2ccccc2)CC1`?
PME-1 inh: 1; Fam108B inh: 3; PAD4 FP inh: 3; LYPLA1 inh: -3; LYPLA2 inh: 0; GSTO1 counter: 8

Results for O=C(CCCCCN1C(=O)c2ccccc2C1=O)Oc1ccc2c3c(c(=O)oc2c1)CCC3 ?
PME-1 inh: 6; Fam108B inh: 0; PAD4 FP inh: -6; LYPLA1 inh: 32*; LYPLA2 inh: 20; GSTO1 counter: -4; LYPLA1 confirm: 51*

What do the screens show for `S=c1[nH]nc(-c2cc3c(s2)-c2ccccc2CC3)o1`?
PME-1 inh: 22; Fam108B inh: 10; PAD4 FP inh: 5; LYPLA1 inh: 17*; LYPLA2 inh: 0; GSTO1 counter: -23; LYPLA1 confirm: 21*

How did O=C(COC(=O)C1CC2C=CC1C2)Nc1cccc(S(=O)(=O)N2CCCCC2)c1 (stereo not given) do in these assays?
PME-1 inh: -3; Fam108B inh: 3; PAD4 FP inh: -6; LYPLA1 inh: 16*; LYPLA2 inh: 8; GSTO1 counter: -5; LYPLA1 confirm: 28*

How did CCc1ccccc1NC(=S)N(CCN1CCCCC1)Cc1ccco1 do in these assays?
PME-1 inh: -2; Fam108B inh: 1; PAD4 FP inh: -3; LYPLA1 inh: 0; LYPLA2 inh: 4; GSTO1 counter: 6

Results for CCOC(=O)C1CCCCN1S(=O)(=O)c1ccc2c(c1)CC(C)N2C(=O)C1CCC1 (stereo not given) ?
PME-1 inh: 3; Fam108B inh: 5; PAD4 FP inh: -3; LYPLA1 inh: 15*; LYPLA2 inh: 12; GSTO1 counter: 8; LYPLA1 confirm: 9

How did C=CCOc1ccc(Br)cc1CNC(C)(C)C do in these assays?
PME-1 inh: -4; Fam108B inh: -4; PAD4 FP inh: -1; LYPLA1 inh: 18*; LYPLA2 inh: -2; GSTO1 counter: 1; LYPLA1 confirm: 1

Results for COc1cc(NC(=O)Nc2ccc(Cl)c(Cl)c2)c(C(=O)O)cc1OC ?
PME-1 inh: 18; Fam108B inh: 5; PAD4 FP inh: 0; LYPLA1 inh: 20*; LYPLA2 inh: 9; GSTO1 counter: -28; LYPLA1 confirm: 18*

How did CCc1ccc(N(CC(=O)NC(C)(C)CC)C(=O)CCC(=O)Nc2nccs2)cc1 do in these assays?
PME-1 inh: -3; Fam108B inh: 1; PAD4 FP inh: -1; LYPLA1 inh: 3; LYPLA2 inh: 0; GSTO1 counter: 2

What do the screens show for `Cc1nc2ccc(N)cc2s1`?
PME-1 inh: -5; Fam108B inh: 3; PAD4 FP inh: -1; LYPLA1 inh: -1; LYPLA2 inh: -1; GSTO1 counter: 7
